Data taken from PubChem BioAssay AID1159580 (chemical genetic matrix, 2015).
Where “and” joins values, the source holds several entries; their conditions need not be identical. Identical values can stand only once. Out of some 5,500 compounds screened, about 2,000 (36%) were called active. Inconclusive results (about 18%) are left out. The list shows a part of the results. Values without a mark were called inactive. Rule as the data show it: active = normalized growth mostly below about 0.91 (no sharp cut-off); inconclusive = no clear call, values can overlap the other calls; inactive = mostly above about 0.92.

Test: chemical genetic growth profiling, strain panel (AID 1159580);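 also: tested at 20 µM; growth read once vehicle control cultures reached saturation at 30 °C; 1 = growth at the plate median or of vehicle wells; lower values mean less growth of the strain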
Conditions: S. cerevisiae deletion strains, growth OD

Q: What does the source list for `Cc1c(O)c(O)cc2c1CC=C1[C@@]2(C)CC[C@@]2(C)C3C[C@](C)(C(=O)O)CC[C@]3(C)CC[C@]12C` (stereo partly specified)?
A: normalized growth (locus YAL021C, strain ccr4, stronger effect = lower value): 0.711 (active); normalized growth (locus YAL026C, strain drs2, stronger effect = lower value): 0.422 (active); normalized growth (locus YAL030W, strain snc1, stronger effect = lower value): 0.541 (active); normalized growth (locus YBL061C, strain skt5, stronger effect = lower value): 0.533 (active); normalized growth (locus YBR009C, strain hhf1, stronger effect = lower value): 0.265 (active); normalized growth (locus YBR021W, strain FUR4, stronger effect = lower value): 1; normalized growth (locus YBR023C, strain chs3, stronger effect = lower value): 0.471 (active); normalized growth (locus YBR171W, strain sec66, stronger effect = lower value): 0.842 (active); normalized growth (locus YBR229C, strain ROT2, stronger effect = lower value): 0.966; normalized growth (locus YBR231C, strain swc5, stronger effect = lower value): 0.326 (active); normalized growth (locus YBR279W, strain paf1, stronger effect = lower value): 0.41 (active); normalized growth (locus YCL011C, strain gbp2, stronger effect = lower value): 0.377 (active); normalized growth (locus YCL016C, strain dcc1, stronger effect = lower value): 0.571 (active); normalized growth (locus YCL029C, strain bik1, stronger effect = lower value): 0.947; normalized growth (locus YCL061C, strain MRC1, stronger effect = lower value): 0.635 (active); normalized growth (locus YCL069W, strain vba3, stronger effect = lower value): 0.668 (active); normalized growth (locus YCR088W, strain abp1, stronger effect = lower value): 0.738 (active); normalized growth (locus YDL005C, strain med2, stronger effect = lower value): 0.413 (active); normalized growth (locus YDL035C, strain GPR1, stronger effect = lower value): 0.872; normalized growth (locus YDL040C, strain nat1, stronger effect = lower value): 0.738 (active); normalized growth (locus YDL074C, strain BRE1, stronger effect = lower value): 0.797; normalized growth (locus YDL101C, strain DUN1, stronger effect = lower value): 0.924; normalized growth (locus YDL185W, strain tfp1, stronger effect = lower value): 1.01; normalized growth (locus YDL192W, strain arf1, stronger effect = lower value): 0.889 (active); normalized growth (locus YDR001C, strain nth1, stronger effect = lower value): 0.766 (active); normalized growth (locus YDR069C, strain doa4, stronger effect = lower value): 0.459 (active); normalized growth (locus YDR101C, strain arx1, stronger effect = lower value): 0.962; normalized growth (locus YDR137W, strain rgp1, stronger effect = lower value): 0.269 (active); normalized growth (locus YDR150W, strain NUM1, stronger effect = lower value): 0.959; normalized growth (locus YDR159W, strain sac3, stronger effect = lower value): 0.465 (active); normalized growth (locus YDR162C, strain NBP2, stronger effect = lower value): 0.803 (active); normalized growth (locus YDR195W, strain ref2): 0.548 (active); normalized growth (locus YDR297W, strain sur2, stronger effect = lower value): 0.479 (active); normalized growth (locus YDR318W, strain mcm21, stronger effect = lower value): 0.917 (active); normalized growth (locus YDR334W, strain swr1, stronger effect = lower value): 0.338 (active); normalized growth (locus YDR335W, strain msn5, stronger effect = lower value): 0.698 (active); normalized growth (locus YDR388W, stronger effect = lower value): 0.962; normalized growth (locus YDR392W, strain spt3, stronger effect = lower value): 0.125 (active); normalized growth (locus YDR502C, strain sam2, stronger effect = lower value): 0.929; normalized growth (locus YEL003W, strain gim4, stronger effect = lower value): 0.416 (active); normalized growth (locus YEL037C, strain rad23, stronger effect = lower value): 0.71 (active); normalized growth (locus YEL061C, strain CIN8 (second series), stronger effect = lower value): 0.701 (active); normalized growth (locus YEL061C, strain CIN8, stronger effect = lower value): 0.906 (active); normalized growth (locus YER015W, strain faa2, stronger effect = lower value): 0.491 (active); normalized growth (locus YER016W, strain bim1, stronger effect = lower value): 0.612 (active); normalized growth (locus YER110C, stronger effect = lower value): 1; normalized growth (locus YER111C, strain swi4, stronger effect = lower value): 0.581 (active); normalized growth (locus YER155C, strain BEM2 (second series), stronger effect = lower value): 0.348 (active); normalized growth (locus YER155C, strain BEM2, stronger effect = lower value): 0.767 (active); normalized growth (locus YER167W, strain BCK2, stronger effect = lower value): 0.921; normalized growth (locus YFR010W, strain ubp6, stronger effect = lower value): 0.561 (active); normalized growth (locus YGL078C, strain dbp3, stronger effect = lower value): 0.977; normalized growth (locus YGL086W, strain mad1, stronger effect = lower value): 0.936; normalized growth (locus YGL167C, strain pmr1, stronger effect = lower value): 0.738 (active); normalized growth (locus YGL173C, strain kem1, stronger effect = lower value): 0.31 (active); normalized growth (locus YGL227W, strain vid30, stronger effect = lower value): 0.854 (active); normalized growth (locus YGL240W, strain doc1, stronger effect = lower value): 0.605 (active); normalized growth (locus YGL248W, strain PDE1, stronger effect = lower value): 0.845 (active); normalized growth (locus YGL253W, strain hxk2, stronger effect = lower value): 0.37 (active); normalized growth (locus YGR135W, strain pre9, stronger effect = lower value): 0.936; normalized growth (locus YGR252W, strain gcn5, stronger effect = lower value): 0.873; normalized growth (locus YHR013C, strain ard1, stronger effect = lower value): 0.203 (active); normalized growth (locus YHR027C, strain rpn1, stronger effect = lower value): 0.45 (active); normalized growth (locus YHR030C, strain SLT2, stronger effect = lower value): 0.947 and 0.918; normalized growth (locus YHR079C, strain IRE1 (second series), stronger effect = lower value): 0.976; normalized growth (locus YHR079C, strain IRE1, stronger effect = lower value): 0.945; normalized growth (locus YHR094C, strain hxt1, stronger effect = lower value): 0.988; normalized growth (locus YHR129C, strain ARP1, stronger effect = lower value): 0.838 (active); normalized growth (locus YHR142W, strain chs7, stronger effect = lower value): 0.387 (active); normalized growth (locus YHR200W, strain rpn10, stronger effect = lower value): 0.964; normalized growth (locus YIL066C, strain RNR3, stronger effect = lower value): 0.801 (active); normalized growth (locus YIL073C, strain SPO22, stronger effect = lower value): 0.863; normalized growth (locus YIL125W, strain kgd1, stronger effect = lower value): 0.942; normalized growth (locus YIR030C, strain dcg1, stronger effect = lower value): 0.958; normalized growth (locus YJL092W, strain hpr5, stronger effect = lower value): 0.686 (active); normalized growth (locus YJL095W, strain BCK1 (second series), stronger effect = lower value): 0.405 (active); normalized growth (locus YJL095W, strain BCK1, stronger effect = lower value): 0.784 (active) and 0.865 (active); normalized growth (locus YJL115W, strain asf1, stronger effect = lower value): 0.741 (active); normalized growth (locus YJL129C, strain trk1, stronger effect = lower value): 0.482 (active); normalized growth (locus YJL134W, strain LCB3, stronger effect = lower value): 0.967; normalized growth (locus YJL154C, strain vps35, stronger effect = lower value): 0.689 (active); normalized growth (locus YJL164C, strain tpk1, stronger effect = lower value): 0.289 (active); normalized growth (locus YJL166W, strain qcr8, stronger effect = lower value): 0.233 (active); normalized growth (locus YJL168C, strain set2, stronger effect = lower value): 0.979; normalized growth (locus YJL187C, strain SWE1 (second series), stronger effect = lower value): 0.897; normalized growth (locus YJL187C, strain SWE1, stronger effect = lower value): 0.457 (active)
